# CBX7 inh: CBX7 chromodomain binding inhibitors, primary screen, biochemical, AlphaScreen. Chromobox protein homolog 7 (Homo sapiens), O95931. AlphaScreen His6-CBX7 / biotin-H3K27me3 peptide binding; active compounds read low. normalised signal (fraction of DMSO) (concentration not given with the values). actives 1.1% (n = 66,000); in the data active means normalised signal below about 0.5
# Target sequence (O95931 whole entry, looked up): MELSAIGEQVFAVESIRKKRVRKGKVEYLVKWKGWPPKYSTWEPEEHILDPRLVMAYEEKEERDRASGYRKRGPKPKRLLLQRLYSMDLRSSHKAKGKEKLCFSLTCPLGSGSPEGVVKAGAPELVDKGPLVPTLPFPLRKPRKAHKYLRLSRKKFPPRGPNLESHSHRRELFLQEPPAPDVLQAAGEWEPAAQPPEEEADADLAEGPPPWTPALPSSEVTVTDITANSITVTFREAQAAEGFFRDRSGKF
# Numbers without * were called inactive. The entries come from a sample that favours hits as a whole.
SMILES,CBX7 inh
Cc1ccc(-c2nnc(Nc3ccc(S(N)(=O)=O)cc3)c3ccccc23)cc1S(=O)(=O)NCCO,1.1
COc1ccc(Nc2nc(N3CCN(S(=O)(=O)c4ccc(C)cc4)CC3)nc3ccccc23)cc1,1.1
CCc1nc(C)ccc1OCC(=O)NCCCN(C)C,0.48*
COc1ccc2c(c1)c(CC(=O)NCc1ccc(C(C)C)cc1)c(C)n2C(=O)c1ccc(Cl)cc1,1.1
COc1ccccc1CNC(=O)c1ccc2c(c1)ncn2-c1ccc(C)c(Cl)c1,0.86
Cc1ccc(OCC(O)Cn2cnc3cc(C)c(C)cc32)cc1 (centres undefined),0.072*
Cc1ccc(-n2cc(-c3ccc4c(c3)OCO4)nc2SCC(=O)Nc2ccc(Cl)cc2)cc1,0.94
COC(=O)CNc1c(-c2ccccn2)nc2cnccn12,0.98
CCOc1ccc(S(=O)(=O)c2cn(Cc3ccc(C)cc3)c3ccc(OCC)cc3c2=O)cc1,0.93
COc1cc(NC2c3ccccc3C(=O)N2c2ccccc2C)cc(OC)c1 (centres undefined),0.98
O=C(CCCN1C(=O)c2cccnc2C1=O)Nc1ccccc1F,0.81
Cc1ccccc1-c1nc(C(=O)NCc2ccc(F)cc2)c(C)o1,1.1
COc1ccccc1OCc1nc2ccccc2n1Cc1ccccc1,1.1
CCNC(=O)CC1Sc2ccccc2NC1=O (centres undefined),0.91
COC(=O)c1c[nH]n2c(NC3CCCCCC3)c(-c3ccc(Cl)cc3)nc12,0.57
CC1CCN(c2nc3ccc(C(=O)NCCc4ccccc4)cc3s2)CC1,0.95
COc1ccc(-c2n[nH]c(C)c2-c2ccc3c(c2)OCCCO3)c(O)c1,0.45*
O=C(CCCN1C(=O)c2cccnc2C1=O)Nc1ccc(Cl)c(C(F)(F)F)c1,0.72
CCCCN(CC)S(=O)(=O)c1ccc(C(=O)Nc2nnc(C)o2)cc1,0.024*
COC(=O)c1ccccc1NC(=O)CS(=O)(=O)Cc1nc(-c2cccc(OC)c2)oc1C,0.98
CCN(C(=O)CN(C)S(=O)(=O)c1ccc2c(c1)n(C)c(=O)c(=O)n2C)c1ccccc1,1.2
COc1ccc(N2CCN(c3oc(COc4ccccc4OC)nc3C#N)CC2)cc1,0.55
O=C(NC1CCCCCC1)c1csc2c1CCCCC2,1.1
CCCN(CCC)CCCNC(=O)c1cn(CC)c(=O)c2cc(OC)c(OC)cc12,1.2
CCOC(CNC(=O)c1ccc2c(c1)N(CC)C(=O)c1ccccc1S2=O)OCC (centres undefined),1
SMILES,CBX7 inh
CCOCCCNC(=O)c1cc2sc(Cl)cc2n1C,1
COc1ccc(NC(=O)[C@H](Cc2ccccc2)N2Cc3ccccc3C2=O)cc1Cl,0.31*
COc1ccc(-c2nc(-c3cccc4ccccc34)[nH]c2-c2ccc(OC)cc2)cc1,0.83
O=C(c1ccc2nc(-c3ccco3)c(-c3ccco3)nc2c1)N1CCc2ccccc2C1,0.015*
CCc1ccccc1NC(=O)C1CC1(c1ccc(C)cc1)c1ccc(C)cc1 (centres undefined),0.98
COc1ccc(-n2ccnc2SCC(=O)Nc2ccccc2OC)cc1,0.66
Cc1ccc(-n2cc(-c3ccc4c(c3)OCO4)nc2SCC(=O)Nc2ccc3c(c2)OCO3)cc1,0.85
Cc1ccc2oc(-c3cccc(NC(=O)c4ccccc4Cl)c3)nc2c1,0.92
COCCN(CCOC)S(=O)(=O)c1ccc(C(=O)Nc2nnc(COC)o2)cc1,0.58
COc1ccc(CNC(=O)C2CCCN(S(=O)(=O)c3cccs3)C2)cc1 (centres undefined),1
CCCCN(C)S(=O)(=O)c1ccc(C(=O)Nc2nnc(CC)o2)cc1,0.39*
CCOC(=O)c1cnc2c(C)cc(C)cc2c1Nc1ccc(F)cc1,1.2
Cc1ccc(N2CC(c3nc4ccccc4n3CC(C)C)CC2=O)cc1Cl (centres undefined),1
COc1ccc(NC(=O)CSc2nccn2-c2ccc(Cl)cc2)c(OC)c1,0.49*
CS(=O)(=O)CC[C@@H](C(=O)Nc1cccc(F)c1)N1Cc2ccccc2C1=O,1.1
O=C(CSc1nnnn1-c1ccccc1)Nc1ncccn1,0.13*
COc1ccc(-c2nc(-c3ccccc3)c(-c3cccs3)[nH]2)cc1OC,0.51
C1CCN(c2nonc2-[n+]2nc3nonc3[n-]2)CC1,0.68
O=C(NCc1ccccn1)C(=O)Nc1ccc2c(c1)OCO2,0.99
Cc1ccc(-c2nnc(Nc3ccc(Cl)cc3)c3ccccc23)cc1S(=O)(=O)NCCO,0.82
CCN(Cc1ccccc1)S(=O)(=O)c1ccc2oc(C(=O)O)c(C)c2c1,1.2
Cc1ccc(NC(=O)CCCN2C(=O)c3cccnc3C2=O)cc1F,1.2
CC(C)Oc1ccc(C(=O)NCC2(c3ccccc3)CCOCC2)cc1,1.2
COc1ccc(NC(=O)[C@H](CSCc2ccccc2)N2Cc3ccccc3C2=O)cc1Cl,0.87
Cc1ccc2nc(-c3ccncc3)c(Nc3ccc4c(c3)OCO4)n2c1,0.86
SMILES,CBX7 inh
NC(=O)COc1ccc(Nc2nnc(-c3ccc(Cl)cc3)c3ccccc23)cc1,0.91
Cc1ccc(NC(=O)CS(=O)(=O)Cc2nc(-c3ccccc3C)oc2C)c(C)c1,0.98
Cc1ccc(CN2CCN(CC(=O)NCCc3ccccc3)C2=O)cc1,0.97
COC(=O)CNC(=O)Cn1cnc2sc(C)c(C)c2c1=O,1.1
Cc1ccc(Cl)cc1N1CC(C(=O)O)CC1=O (centres undefined),1
O=C(CSc1n[nH]c(-c2ccncc2)n1)c1ccc(Br)cc1,0.23*
CCCCNC(=O)CC(C(=O)N1CCc2ccccc21)n1ccnc1 (centres undefined),1
CC(C)NCC(=O)Nc1c2c(nc3c1CCC3)CCCC2,0.52
COc1cccc(CNc2ccc3c(c2)ncn3C(C)(C)C)c1OC,0.64
CN(Cc1ccccc1)S(=O)(=O)c1ccc(C(=O)Nc2nnc(-c3ccc(F)cc3)o2)cc1,0.14*
COc1ccc(NC(=O)C2(S(=O)(=O)c3ccc(Cl)cc3)CC2)cc1,1
Fc1cccc(Nc2nc3nonc3nc2Nc2cccc(F)c2)c1,1
Cc1ccc(-n2c3c(cc(C(=O)Nc4ccc(F)cc4)c2=O)C(=O)CC(C)(C)C3)cc1,1.2
CCC(C)NC(=O)c1ccc2c(c1)N(Cc1ccccc1Cl)C(=O)c1ccccc1S2 (centres undefined),1.1
Cc1ccc2c(c1)c1c(n2CC(O)CN2CCCCC2C)CCCC1 (centres undefined),0.82
COc1ccc(-c2csc(Nc3cccc(C(=O)O)c3)n2)cc1,0.75
Cc1ccc(NC(=O)C2CCN(S(=O)(=O)c3cccnc3)CC2)cc1,1.1
CCOC(=O)c1cnc2ccc(C)cc2c1Nc1ccc(N(C)C)cc1,0.38*
Cc1ccccc1-c1nc(CN2CCC(C(=O)NCCN3CCCC3)CC2)c(C)o1,1.1
COc1ccccc1CNC(=O)c1ccc2c(c1)N=C(C)c1c(C)ccc(C)c1S2,0.9
